Compound activity (PubChem)
Pf growth 48h: P. falciparum growth inhibition at 48 hours (one generation) | AID 504832 | actives 5.9% (n = 310,000) | P. falciparum luciferase growth in erythrocytes, 48 h | Potency, µM (titrated, usually from 28.7 µM), without a hit: top-dose activity change, negative = inhibition, actives largely listed as inhibitors; further: on the % scale 0 is the no-effect control and ±100 the full control effect
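Luciferase-expressing P. falciparum in infected erythrocytes (2% hematocrit, 0.1% parasitemia final) in RPMI 1640/0.5% Albumax were exposed to compound for 48 hours at 37 C, 5% CO2; growth read as luminescence.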
Pf growth 96h: P. falciparum growth inhibition at 96 hours. P. falciparum luciferase reporter growth, 96 h. Potency, µM (doses to about 28.7 µM), for the others: at the top dose activity change, negative = inhibition, hits mostly inhibitors. actives 6.9% (n = 320,000); further: on the % scale 0 is the no-effect control and ±100 the full control effect
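Parasite growth measured via integrated firefly luciferase reporter in P. falciparum. Infected erythrocytes at 2% hematocrit, 0.05% parasitemia final were treated 96 hours at 37 C under 5% CO2, and luminescence was read.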
AMA1 RON2 block: AMA1-RON2 (P. falciparum) interaction inhibition; AlphaScreen AMA1-biotinylated RON2 peptide binding; actives 0.2% (n = 360,000); AID 720542; Potency, µM (top dose mostly 58.2 µM), without a hit: top-dose activity change, negative = inhibition, actives largely listed as inhibitors;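 further: 0% = vehicle wells and -100% = peptide control; nearly all actives have a fitted effect of over 45% in size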
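AMA1 (3D7) with his tag at 25 nM final met compounds first, then biotinylated RON2 peptide at 25 nM; detection used donor plus acceptor beads, 10 µg/mL apiece, read by AlphaScreen after 30 min at room temperature.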
SARS PLP yeast: inhibitors of SARS-CoV papain-like protease in yeast; S. cerevisiae expressing SARS-CoV PLpro, growth rescue; Potency, µM (titrated, usually from 32.9 µM), without a hit: at the highest dose activity, positive = growth rescue, actives largely listed as activators; actives 0.19% (n = 330,000); calls by dose curve; further: 0% is about no effect; nearly all actives have a fitted effect of over 55% in size
An asterisk follows results filed as active; u = inconclusive; x = no result given; ! = not confirmed by another sample; [ ] = remark or other dose. Only some compounds are listed: those with a hit (about 9.4% of all), similar ones and a draw of the others. Unless noted, the call rests on the fitted dose curve; in most records, active means well fitted curve in the direction sought with a large enough effect; inconclusive means small, poorly fitted or top-dose-only effect, or another doubt; inactive means no such curve, though single readings can be large; an effect the other way counts as inactive or inconclusive. Potency means the concentration at half of the fitted maximal effect.

SMILES	Pf growth 48h	Pf growth 96h	AMA1 RON2 block	SARS PLP yeast
COc1ccc(OC)c(Nc2cc(C(=O)NCCCN3CCOCC3)c3ccccc3n2)c1	u	x	-13.7%	3.2%
O=S(=O)(Nc1ccncc1)c1cc(Cl)c(Cl)cc1Cl	32.4%	7.38µM*	10.3%	4.2%
COc1ccccc1N1CCN(C(=O)CCc2nnc3ccc(N4CCC(C)CC4)nn23)CC1	10.4µM*	-19.0%	-8.6%	5.0%
CCOc1ccc(-n2c(-c3ccccc3)nnc2-c2ccccc2)cc1	-1.8%	u	-4.6%	0.1%
CN(C)c1ccc(-c2csc(C(O)c3ccccc3)n2)cc1 (stereo unspecified)	x	x	25.1µM*	x
CC1=C(C(=O)OCc2ccc3c(c2)OCO3)C(c2ccccc2)NC(=O)N1 (stereo unspecified)	x	-18.2%	-0.8%	-5.9%
O=C1NCN(c2ccccc2)C12CCN(CCCOc1ccc(F)cc1)CC2	16.9µM*	-14.9%	x	x
Cc1ccnc2nc(C(=O)Nc3cc(Cl)ccc3N3CCOCC3)nn12	0.147µM*	0.233µM*	-8.0%	-15.9%
CN1C(=O)C(CC(=O)N2CCN(C(c3ccccc3)c3ccccc3)CC2)N(C)C1=O (stereo unspecified)	11.7µM*	u	-2.4%	6.5%
COc1ccc(N2Cc3ccccc3C2=O)cc1	-19.7%	2.94µM*	17.0%	-11.9%
COc1ccc(N2CCN(c3nc4c(C)cccn4c(=O)c3C=C(C#N)C#N)CC2)cc1	-11.7%	-12.2%	-3.6%	1.8%
Cn1cc(CN2CCCC(CO)(Cc3cccc(Cl)c3)C2)cn1 (stereo unspecified)	u	-4.4%	5.2%	0.3%
COc1ccccc1NC(=O)CCc1nc(-c2ccccc2F)no1	22.2%	-0.9%	-3.6%	-2.2%
Fc1ccccc1/C=N/Nc1ccc(Cl)nn1	x	45.0%	14.3%	-2.8%
CC(Sc1nc2cc([N+](=O)[O-])ccc2n1-c1ccc(F)cc1)C(=O)NCc1ccc2c(c1)OCO2 (stereo unspecified)	u	1.65µM*	8.0%	14.8%
COC(C[C@@H]1O[C@@H]1C(=O)COCc1ccccc1)OC	60.5%	33.0%	53.1%	0.7%
O=c1oc2ccccc2c2oc3cc(O)c(O)cc3c12	32.2%	70.8%	-22.2%	-0.8%
CCC(CC)C(=O)NC12CC3CC(CC(C3)C1)C2	8.1%	x	1.0%	0.2%
CCCNC(=O)CSc1ccc(S(=O)(=O)N2CCCCC2)cn1	u	u	-10.4%	-3.2%
CC(=O)Nc1sc(N/N=C\c2ccccc2)nc1-c1cccs1	u	u	21.3%	-0.6%
Cc1cccc(-n2c(SCC(=O)NCc3ccc4c(c3)OCO4)nc3ccccc3c2=O)c1	u	u	9.8%	12.2%
COC(=O)c1ccc2nc(NC(=O)CN3C(=O)CCC3=O)sc2c1	-0.2%	0.828µM*	-6.9%	0.9%
Cc1cc(N(C)C)ccc1N=Nc1ccc(N)cc1	x	x	14.1µM*	x
CC(Sc1nc2cc([N+](=O)[O-])ccc2n1-c1cccc(C(F)(F)F)c1)C(=O)NC(N)=O (stereo unspecified)	0.586µM*	0.657µM*	8.9%	1.0%
COc1ccc(NC(=O)CCCn2c(=O)c3sccc3n(Cc3ccc(C)cc3)c2=O)cc1	-11.0%	2.9%	-1.3%	22.8%
SMILES	Pf growth 48h	Pf growth 96h	AMA1 RON2 block	SARS PLP yeast
CCOc1ccc(C(NC(=O)c2ccco2)c2ccc(OC)c(OC)c2)cc1 (stereo unspecified)	-8.5%	x	-1.2%	9.7%
Cc1ccc(N2Cc3ccccc3C2=O)cc1	-14.0%	46.7%	2.0%	-12.3%
COc1ccc(NC(=O)CCCn2c(=O)c3sccc3n(Cc3ccc(C)cc3C)c2=O)cc1	-1.8%	8.28µM*	2.4%	-3.6%
CC(=O)N1CCC(N(CCN2CCOCC2)C(=S)Nc2ccc(C)cc2C)CC1	36.3%	-2.1%	7.8%	8.9%
Cc1ccccc1OCCC(=O)Nc1ccc(N2CCOCC2)cc1N1CCOCC1	u	-6.6%	5.3%	0.1%
Cc1ccc2ccccc2c1C(O)c1ncc(-c2cccc(C(F)(F)F)c2)[nH]1 (stereo unspecified)	x	x	32.6%	x
C=CCNC(=S)NC1CC(C)(C)NC(C)(C)C1	10.4%	10.4µM*	-9.8%	5.5%
Cc1cc(C)c2c(CN3CCN(CCO)CC3)cc(=O)oc2c1	u	7.5%	7.2%	-1.6%
O=C1c2ccccc2CN2C(=O)c3ccccc3CN12	-0.6%	3.7µM*!	-4.4%	-5.0%
Cc1cc(C(=O)Nc2ccon2)cs1	24.2%	u	10.1%	1.6%
CCCOc1ccccc1C1NC(=O)NC(C)=C1C(=O)OCCOC(C)C (stereo unspecified)	u	11.7µM*	-1.9%	7.5%
CCNC(=O)NC(=O)CSc1ccc(S(=O)(=O)N(C)C2CCCCC2)cn1	11.7µM*	9.28µM*	5.3%[11.6 µM]	-8.4%
Cc1ccc(-c2nnc(-c3ccc(Br)cc3)o2)o1	87.1%	2.62µM*	-1.5%	1.3%
CCCOC(=O)c1c(N)n(Cc2cccs2)c2nc3ccccc3nc12	x	7.38µM*	4.3%	-9.9%
COc1cc(/C=C/C(=O)OCC(=O)Nc2cc(S(=O)(=O)N3CCOCC3)ccc2Cl)cc(OC)c1OC	x	x	-12.3%	-11.7%
COc1ccc(CCNC(=O)c2cc(C(=O)c3cc(Cl)ccc3O)cn(CCc3ccc(OC)cc3)c2=O)cc1	1.65µM*	0.522µM*	9.7%	-21.7%
CNC(=O)NC(=O)CSc1ccc(S(=O)(=O)N(C)C2CCCCC2)cn1	u	7.9%	4.0%	1.8%
COc1ccc(CCNC(=O)c2cc(C(=O)c3cc(C)ccc3O)cn(CCc3ccc(OC)cc3)c2=O)cc1	6.57µM*	3.29µM*	-8.7%	5.9%
COc1cccc(N2CCN(C(=O)CCc3nnc4ccc(N5CCOCC5)nn34)CC2)c1	-3.3%	11.7µM*	-0.2%	2.0%
CC1=C(C(=O)OCc2ccc3c(c2)OCO3)C(c2ccccc2OCc2ccccc2)NC(=O)N1 (stereo unspecified)	10.4µM*	x	-2.6%	0.2%
COc1ccccc1Nc1cc(C(=O)NCCCN2CCOCC2)c2ccccc2n1	x	0.928µM*	-5.0%	-1.0%
COC(=O)c1ccc(CN2CCC(Oc3cccc(C(=O)N4CCOCC4)c3)CC2)cc1	-1.5%	0.4%	7.5%	-1.5%
O=C(Nc1ccc(F)cc1Cl)C1CCN(C(=O)Nc2ccccc2)CC1	5.7%	13.2%	-16.2%	0.3%
COc1ccc(C(=O)/C=C/C(=O)N(CC(=O)NC2CCCCC2)Cc2ccc(F)cc2)c(O)c1	9.28µM*	2.33µM*	-16.2%	1.2%
CCOC(=O)C1CCCN(C(=O)Cn2cnc3sc(C)c(S(=O)(=O)N4CCOCC4)c3c2=O)C1 (stereo unspecified)	-10.1%	6.0%	21.4%	3.9%
COc1cc2c(cc1O)CC[n+]1cc3c(OC)c(OC)ccc3cc1-2	0.415µM*	0.117µM*	-4.5%	3.4%
COc1ccc(Nc2cc(C(=O)NCCCN3CCOCC3)c3ccccc3n2)cc1	3.4%	56.7%	-2.0%	-1.3%
O=C(CN1CCCC1)Nc1nc(-c2ccc3c(c2)CCN3C(=O)c2ccccc2F)cs1	14.7µM*	u	13.8%	-0.7%
